Where “and” joins values, the source holds several entries; their conditions need not be identical. Equal entries are not always repeated. Screen size: about 5,500 compounds; about 2,000 (36%) were called active. Another 18% or so got no clear call; they are omitted. No stated cut-off is given here; in the data, active means normalized growth mostly below about 0.91 (no sharp cut-off); inconclusive means no clear call, values can overlap the other calls; inactive means mostly above about 0.92. The list shows a part of the results.
Assay: chemical genetic growth profiling, strain panel (AID 1159580);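 further: tested at 20 µM; growth read once vehicle control cultures reached saturation at 30 °C; 1 = growth at the plate median or of vehicle wells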
Details: S. cerevisiae deletion strains, growth OD

## C#C[C@]1(O)CCC2C3CCC4=Cc5oncc5C[C@]4(C)C3CC[C@@]21C (stereo partly specified)
Locus YAL021C, strain ccr4, stronger effect = lower value
  normalized growth: 1.05 (inactive)
Locus YAL026C, strain drs2, stronger effect = lower value
  normalized growth: 0.977 (inactive)
Locus YAL030W, strain snc1, stronger effect = lower value
  normalized growth: 0.94 (inactive)
Locus YBL061C, strain skt5, stronger effect = lower value
  normalized growth: 0.941 (inactive)
Locus YBR009C, strain hhf1, stronger effect = lower value
  normalized growth: 0.918 (inactive)
Locus YBR021W, strain FUR4, stronger effect = lower value
  normalized growth: 1.01 (inactive)
Locus YBR023C, strain chs3, stronger effect = lower value
  normalized growth: 0.958 (inactive)
Locus YBR171W, strain sec66, stronger effect = lower value
  normalized growth: 0.937 (inactive)
Locus YBR229C, strain ROT2, stronger effect = lower value
  normalized growth: 0.898 (active)
Locus YBR231C, strain swc5, stronger effect = lower value
  normalized growth: 0.966 (inactive)
Locus YBR279W, strain paf1, stronger effect = lower value
  normalized growth: 0.969 (inactive)
Locus YCL011C, strain gbp2, stronger effect = lower value
  normalized growth: 0.97 (inactive)
Locus YCL016C, strain dcc1, stronger effect = lower value
  normalized growth: 0.996 (inactive)
Locus YCL029C, strain bik1, stronger effect = lower value
  normalized growth: 0.919 (inactive)
Locus YCL061C, strain MRC1, stronger effect = lower value
  normalized growth: 0.943 (inactive)
Locus YCL069W, strain vba3, stronger effect = lower value
  normalized growth: 0.956 (inactive)
Locus YCR088W, strain abp1, stronger effect = lower value
  normalized growth: 0.943 (inactive)
Locus YDL005C, strain med2, stronger effect = lower value
  normalized growth: 0.954 (inactive)
Locus YDL035C, strain GPR1, stronger effect = lower value
  normalized growth: 0.94 (inactive)
Locus YDL040C, strain nat1, stronger effect = lower value
  normalized growth: 0.958 (inactive)
Locus YDL074C, strain BRE1, stronger effect = lower value
  normalized growth: 0.725 (active)
Locus YDL101C, strain DUN1, stronger effect = lower value
  normalized growth: 0.906 (inactive)
Locus YDL185W, strain tfp1, stronger effect = lower value
  normalized growth: 0.932 (inactive)
Locus YDL192W, strain arf1, stronger effect = lower value
  normalized growth: 0.933 (inactive)
Locus YDR001C, strain nth1, stronger effect = lower value
  normalized growth: 0.961 (inactive)
Locus YDR069C, strain doa4, stronger effect = lower value
  normalized growth: 0.96 (inactive)
Locus YDR101C, strain arx1, stronger effect = lower value
  normalized growth: 0.887 (active)
Locus YDR137W, strain rgp1, stronger effect = lower value
  normalized growth: 0.859 (inactive)
Locus YDR150W, strain NUM1, stronger effect = lower value
  normalized growth: 0.929 (inactive)
Locus YDR159W, strain sac3, stronger effect = lower value
  normalized growth: 0.839 (active)
Locus YDR162C, strain NBP2, stronger effect = lower value
  normalized growth: 0.866 (inactive)
Locus YDR195W, strain ref2
  normalized growth: 0.978 (inactive)
Locus YDR297W, strain sur2, stronger effect = lower value
  normalized growth: 0.937 (inactive)
Locus YDR318W, strain mcm21, stronger effect = lower value
  normalized growth: 0.891 (active)
Locus YDR334W, strain swr1, stronger effect = lower value
  normalized growth: 0.965 (inactive)
Locus YDR335W, strain msn5, stronger effect = lower value
  normalized growth: 0.95 (inactive)
Locus YDR388W, stronger effect = lower value
  normalized growth: 0.957 (inactive)
Locus YDR392W, strain spt3, stronger effect = lower value
  normalized growth: 0.542 (active)
Locus YDR502C, strain sam2, stronger effect = lower value
  normalized growth: 0.887 (active)
Locus YEL003W, strain gim4, stronger effect = lower value
  normalized growth: 0.932 (inactive)
Locus YEL037C, strain rad23, stronger effect = lower value
  normalized growth: 0.971 (inactive)
Locus YEL061C, strain CIN8 (second series), stronger effect = lower value
  normalized growth: 0.958 (inactive)
Locus YEL061C, strain CIN8, stronger effect = lower value
  normalized growth: 0.93 (inactive)
Locus YER015W, strain faa2, stronger effect = lower value
  normalized growth: 0.961 (inactive)
Locus YER016W, strain bim1, stronger effect = lower value
  normalized growth: 0.969 (inactive)
Locus YER110C, stronger effect = lower value
  normalized growth: 0.933 (inactive)
Locus YER111C, strain swi4, stronger effect = lower value
  normalized growth: 0.978 (inactive)
Locus YER155C, strain BEM2 (second series), stronger effect = lower value
  normalized growth: 0.828 (active)
Locus YER155C, strain BEM2, stronger effect = lower value
  normalized growth: 0.903 (active)
Locus YER167W, strain BCK2, stronger effect = lower value
  normalized growth: 0.939 (inactive)
Locus YFR010W, strain ubp6, stronger effect = lower value
  normalized growth: 0.927 (inactive)
Locus YGL078C, strain dbp3, stronger effect = lower value
  normalized growth: 0.962 (inactive)
Locus YGL086W, strain mad1, stronger effect = lower value
  normalized growth: 0.85 (active)
Locus YGL167C, strain pmr1, stronger effect = lower value
  normalized growth: 0.942 (inactive)
Locus YGL173C, strain kem1, stronger effect = lower value
  normalized growth: 0.929 (inactive)
Locus YGL227W, strain vid30, stronger effect = lower value
  normalized growth: 0.958 (inactive)
Locus YGL240W, strain doc1, stronger effect = lower value
  normalized growth: 0.94 (inactive)
Locus YGL248W, strain PDE1, stronger effect = lower value
  normalized growth: 0.892 (inactive)
Locus YGL253W, strain hxk2, stronger effect = lower value
  normalized growth: 0.946 (inactive)
Locus YGR135W, strain pre9, stronger effect = lower value
  normalized growth: 0.999 (inactive)
Locus YGR252W, strain gcn5, stronger effect = lower value
  normalized growth: 0.99 (inactive)
Locus YHR013C, strain ard1, stronger effect = lower value
  normalized growth: 1.01 (inactive)
Locus YHR027C, strain rpn1, stronger effect = lower value
  normalized growth: 0.979 (inactive)
Locus YHR030C, strain SLT2, stronger effect = lower value
  normalized growth: 0.825 (active) and 0.957 (inactive)
Locus YHR079C, strain IRE1 (second series), stronger effect = lower value
  normalized growth: 0.924 (active)
Locus YHR079C, strain IRE1, stronger effect = lower value
  normalized growth: 0.964 (inactive)
Locus YHR094C, strain hxt1, stronger effect = lower value
  normalized growth: 0.939 (inactive)
Locus YHR129C, strain ARP1, stronger effect = lower value
  normalized growth: 0.889 (active)
Locus YHR142W, strain chs7, stronger effect = lower value
  normalized growth: 0.888 (inactive)
Locus YHR200W, strain rpn10, stronger effect = lower value
  normalized growth: 0.912 (active)
Locus YIL066C, strain RNR3, stronger effect = lower value
  normalized growth: 0.785 (active)
Locus YIL073C, strain SPO22, stronger effect = lower value
  normalized growth: 0.871 (inactive)
Locus YIL125W, strain kgd1, stronger effect = lower value
  normalized growth: 0.917 (active)
Locus YIR030C, strain dcg1, stronger effect = lower value
  normalized growth: 0.927 (active)
Locus YJL092W, strain hpr5, stronger effect = lower value
  normalized growth: 0.934 (inactive)
Locus YJL095W, strain BCK1 (second series), stronger effect = lower value
  normalized growth: 0.976 (inactive)
Locus YJL095W, strain BCK1, stronger effect = lower value
  normalized growth: 0.729 (active) and 0.973 (inactive)
Locus YJL115W, strain asf1, stronger effect = lower value
  normalized growth: 0.952 (inactive)
Locus YJL129C, strain trk1, stronger effect = lower value
  normalized growth: 0.83 (active)
Locus YJL134W, strain LCB3, stronger effect = lower value
  normalized growth: 0.944 (inactive)
Locus YJL154C, strain vps35, stronger effect = lower value
  normalized growth: 0.961 (inactive)
Locus YJL164C, strain tpk1, stronger effect = lower value
  normalized growth: 0.973 (inactive)
Locus YJL166W, strain qcr8, stronger effect = lower value
  normalized growth: 0.899 (active)
Locus YJL168C, strain set2, stronger effect = lower value
  normalized growth: 0.941 (inactive)
Locus YJL187C, strain SWE1 (second series), stronger effect = lower value
  normalized growth: 0.904 (inactive)
Locus YJR043C, strain POL32, stronger effect = lower value
  normalized growth: 0.93 (inactive)
